# Tau ThT inhib = qHTS for Inhibitors of Tau Fibril Formation, Thioflavin T Binding | Potency, µM (series often up to 57.4 µM), for the others: at the top dose activity, negative = inhibition, most hits filed as inhibitors | recombinant tau K18 P301L, heparin-induced fibrillization, ThT fluorescence | actives 2.1% (n = 270,000) | Microtubule-associated protein tau (Homo sapiens), P10636; note: potency is the fitted concentration of half-maximal effect; % is set by controls: 0 for no effect and ±100 for the full control effect; nearly all actives have a fitted effect of over 55% in size
# Target sequence (P10636 561-689 P618L limits assumed): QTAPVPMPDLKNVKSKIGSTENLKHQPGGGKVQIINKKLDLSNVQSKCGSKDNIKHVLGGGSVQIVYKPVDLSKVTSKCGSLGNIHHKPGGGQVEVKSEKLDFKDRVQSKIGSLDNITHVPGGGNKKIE
#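 In this qHTS, human K18 P301L tau is incubated with compound and heparin for 6 hr at 37 C, and Thioflavin T fluorescence then reports fibril load.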
# JMJD2E inh = qHTS Assay for Inhibitors of Human Jumonji Domain Containing 2E (JMJD2E); Lysine-specific demethylase 4E (Homo sapiens), B2RXH2; JMJD2E catalytic domain, FDH-coupled NADH fluorescence (FDH is formaldehyde dehydrogenase); Potency, µM (highest dose often 57.1 µM), without a hit: top-dose activity change, negative = inhibition, usual class: inhibitors; actives 1.6% (n = 230,000); active = well fitted inhibition curve with a large enough effect, not every such curve was filed as active; inconclusive = small, poorly fitted or top-dose-only effect, or another doubt; inactive = no such curve, though single readings can be large or run the other way;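 note: potency is the fitted concentration of half-maximal effect; 0% = wells with enzyme and -100% = buffer wells without enzyme; nearly all actives have a fitted effect of over 50% in size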
# Target sequence (B2RXH2 1-337 limits assumed): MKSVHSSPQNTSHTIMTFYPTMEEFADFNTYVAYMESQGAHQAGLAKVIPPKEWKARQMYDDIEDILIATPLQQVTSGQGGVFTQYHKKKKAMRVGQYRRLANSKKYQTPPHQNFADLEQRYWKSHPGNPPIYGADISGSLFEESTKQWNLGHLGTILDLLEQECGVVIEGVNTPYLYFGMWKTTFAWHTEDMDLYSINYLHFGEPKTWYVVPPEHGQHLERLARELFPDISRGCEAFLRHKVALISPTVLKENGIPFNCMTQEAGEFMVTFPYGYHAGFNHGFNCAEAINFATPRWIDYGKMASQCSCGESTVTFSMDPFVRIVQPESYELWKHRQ
# Tau fluor counter = Counterscreen qHTS for Inhibitors of Tau Fibril Formation, Fluorescence Polarization. tau K18 P301L Alexa594 fluorescence, heparin fibrillization. Potency, µM (highest dose often 57.7 µM), for inactives: at the top dose activity change, negative = decrease. actives 0.93% (n = 280,000). AID 1463, 2008; note: potency is the fitted concentration of half-maximal effect; % is set by controls: 0 for no effect and ±100 for the full control effect; nearly all actives have a fitted effect of over 55% in size
#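 Human tau K18 P301L (15 uM unlabeled, 0.24 uM Alexa 594-labeled) in 100 mM sodium acetate pH 7 with 20 uM heparin, 6 hr at 37 C. ThT 30 uM added, 1 hr ambient; Alexa 594 FP and total fluorescence read at 555/632 nm.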
# CBFb RUNX1 block = qHTS Assay for Compounds Blocking the Interaction Between CBF-beta and RUNX1 for the Treatment of Acute Myeloid Leukemia; Runt-related transcription factor 1 (Homo sapiens) + Core-binding factor subunit beta …; AlphaScreen CBFb-His/RUNX1-biotin binding, biochemical; Potency, µM (doses to about 59.8 µM), for the others: at the highest dose activity, negative = inhibition, usual class: inhibitors; 230,000 tested, under 10 active; AID 1477, 2009; note: % of control where 0% means no effect
#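 Proteins preincubated together for 20 min at RT before compound addition; 15 min later, nickel and streptavidin beads were added and left 90 min prior to AlphaScreen measurement.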
# Tau FP inhib = qHTS for Inhibitors of Tau Fibril Formation, Fluorescence Polarization. Microtubule-associated protein tau (Homo sapiens), P10636. K18 P301L tau heparin fibrillization, Alexa594 FP, 6 h. Potency, µM (highest dose often 57.7 µM), without a hit: at the highest dose activity, negative = inhibition, actives largely listed as inhibitors. actives 0.39% (n = 280,000); note: potency is the fitted concentration of half-maximal effect; % is set by controls: 0 for no effect and ±100 for the full control effect; nearly all actives have a fitted effect of over 55% in size
#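 Compound effects on tau fibrillization are measured by Alexa 594 fluorescence polarization (ex 555, em 632 nm). K18 P301L tau is used at 15 uM with 0.24 uM labeled tracer, and 20 uM heparin induces aggregation over 6 hr at 37 C.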
# LMNA splice mod = qHTS Assay for Modulators of Lamin A Splicing | AID 1487, 2009 | Potency, µM (highest dose often 46.1 µM), inactives show at the highest dose ratio change, negative = inhibition, most hits filed as inhibitors | actives 0.01% (n = 200,000) | HeLa LMNA splicing GFP/RFP minigene ratio, 48 h; active = well fitted inhibition curve with a large enough effect in the signal ratio, with a control signal flat, not every such curve was filed as active; inconclusive = small, poorly fitted or top-dose-only effect, or effect the other way, or a change in a side signal; the % refers to the signal ratio; note: potency is the fitted concentration of half-maximal effect; % is set by controls: 0 for no effect and ±100 for the full control effect
#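 S3 HeLa stable clones carrying a lamin A-EGFP splicing minigene plus DsRed2 were seeded at 600 cells/well in Opti-MEM with 2% FBS, pin-dosed and incubated 48 h at 37°C. Acumen cytometry (488 nm) gave the GFP/RFP total-intensity ratio.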
# An asterisk follows results filed as active; ? = inconclusive; . = no result given; ! = a repeat was not active; [ ] = remark or other dose. Only some compounds are listed: those with a hit (about 3.2% of all), similar ones and a draw of the others. Unless noted, calls come from the whole dose curve; as a rule, active = well fitted curve in the direction sought with a large enough effect; inconclusive = small, poorly fitted or top-dose-only effect, or another doubt; inactive = no such curve, though single readings can be large; an effect the other way counts as inactive or inconclusive.
SMILES,Tau ThT inhib,JMJD2E inh,Tau fluor counter,CBFb RUNX1 block,Tau FP inhib,LMNA splice mod
O=C1NC(=O)N(CCc2ccc(F)cc2)C(=O)/C1=C/c1ccco1,10µM*,-15%,?,?,?,.
CC(C)CCCC(C)C1CCC2C3CC(=O)[C@H]4CC(O)CC[C@]4(C)C3CC[C@@]12C (stereo not given in full),2%,2%,-4%,.,-5%,?
Cc1ccccc1-n1c(O)c(C(c2ccncc2)c2c(O)n(-c3ccccc3C)c(=O)[nH]c2=O)c(=O)[nH]c1=O,.,18µM*,-18%,21%,?,.
C[C@]12C=CC(=O)C=C1CCC1C2=CC[C@]2(C)[C@@H](C(=O)CN3CCN(c4cc(N5CCCC5)nc(N5CCCC5)n4)CC3)CC[C@@H]12 (stereo not given in full),?,?,-11%,-7%,?,?
O=C1NC(=O)N(Cc2ccc(F)cc2)C(=O)/C1=C\c1ccc(N2CCCC2)cc1,25µM*,-26%,29%,-21%,-5%,.
CCOC(=O)C(C)Oc1cc(C)cc2oc(=O)c3c(c12)CCCC3 (stereo not given),?,13µM*,12%,-11%,-9%,-7%
C[C@@]12CCC3c4ccc(OS(=O)(=O)O)cc4CCC3C1CCC2O (stereo not given in full),-10%,188%,-5%,.,-3%,-4%
CC(=O)C(Sc1ncnc2c1nnn2-c1ccc(F)cc1)C(=O)N(C)C (stereo not given),14µM*,-20%,-15%,4%,?,15%
CCOc1ccc(N(C(C)C(=O)Nc2cc(Cl)ccc2OC)S(C)(=O)=O)cc1 (stereo not given),?,.,?,.,-12%,.
CCC1OC2(C)C(O)C(/C=C/C=C/C=C/c3oc(=O)cc(OC)c3C)OC1(C)C2OC(C)=O (stereo not given),.,.,.,8%,.,.
O=c1[nH]c(=S)[nH]c(O)c1N=Nc1ccc(S(=O)(=O)N2CCc3ccccc32)cc1,5µM*,-6%,?,-2%,9%,.
CCN1C(=O)C(=C/C=C/c2ccco2)C(=O)N(CC)C1=S,16µM*,16µM*,-13%,?,?,-1%
CC(=O)/C=C/c1ccccc1,.,.,.,9%[21.7 µM],.,.
C=CCN1C(=O)/C(=C/c2cccs2)C(=O)NC1=S,?,-4%,?,-5%,9%,?
CC(C)CN(C(=O)CN1CC=C(c2ccccc2)CC1)c1c(N)n(CC(C)C)c(=O)[nH]c1=O,-17%,28µM*,-8%,1%,-10%,?
CC(=O)OC1CC2C(C)(C)C(O)C=C[C@@]2(C)C2CC[C@]3(C)C(=CC(=O)OC3c3ccoc3)[C@]12C (stereo not given in full),35µM*,-6%,-14%,23%,?,.
CC(C)C[C@H]1C(=O)N2CCCC2[C@]2(O)O[C@](NC(=O)[C@@H]3C=C4c5cccc6[nH]cc(c56)CC4N(C)C3)(C(C)C)C(=O)N12 (stereo not given in full),13µM*,?,?,?,?,3%
C/C(=N\Nc1cccc2ccccc12)c1c(O)n(Cc2ccccc2)c(=O)[nH]c1=O,18µM*,?,?,?,?,-1%
CN1C(=O)C(=Cc2ccccc2OCCOc2ccc([N+](=O)[O-])cc2)C(=O)N(C)C1=O,10µM*,-2%,?,2%,?,.
CC(=O)C1=C(O)[C@@H]2[C@@H]3c4c[nH]c5cccc(c45)C[C@@H]3C(C)(C)N2C1=O,-14%,13µM*,-9%,16%[21.7 µM],-8%,.
COc1cc2c(cc1O)C[C@H]1NCCc3cc4c(c-2c31)OCO4,14µM*,?,?,-6%[2.36 µM],-4%,?

# Screening data (PubChem BioAssay)
